Article PMC7819943, “Rice protein-binding microarrays: a tool to detect cis-acting elements near promoter regions in rice”
In all, about 68,000 sequences were measured (“fluorescence intensity (a.u.)”: median about 9,100, highest 2% from about 16,000 on). Shown is part of a subset that was picked to be rich in the highest values.

target: OsWRKY34 (Oryza sativa, UniProt Q0JBA9 1-250); assay: protein-binding microarray (RPBM); PBS, 2% BSA, 51.3 ng/ul salmon testes DNA, 50 uM zinc acetate, 200 nM TF, 25 C, 1 h; high values mean tight binding; details: protein: recombinant; tags: N-terminal polyhistidine and DsRed monomer fusion (pET32a); label: CyDye5-dUTP incorporated in the synthesized complementary strand; 3' TTTTT single-stranded linker to array surface; dsDNA, one strand shown
Sequence (Q0JBA9 entry or part of it): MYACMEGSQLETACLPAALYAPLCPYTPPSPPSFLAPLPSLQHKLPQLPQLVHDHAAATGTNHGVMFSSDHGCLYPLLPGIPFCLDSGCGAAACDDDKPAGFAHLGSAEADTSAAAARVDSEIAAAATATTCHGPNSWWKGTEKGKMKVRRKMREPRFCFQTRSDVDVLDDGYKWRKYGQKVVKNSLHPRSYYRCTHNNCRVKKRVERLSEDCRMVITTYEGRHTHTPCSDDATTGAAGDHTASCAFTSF
In short: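 An Axon 4000B scanner gave the binding signal as per-feature fluorescence intensity in arbitrary units. This followed washing of a custom Agilent array that had been incubated for 1 h at 25 °C with 200 nM protein in PBS, 2% BSA, salmon testes DNA and 50 µM zinc acetate. The proteins were transcription factors fused at the N-terminus to polyhistidine and DsRed, expressed in E. coli BL21-CodonPlus and purified on Ni–NTA.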

| Sequence | binding signal |
| --- | --- |
| TTTCTTCCATACTGAAATGTGTATCTTAGCTACTGAAGCTCGGAGTCACCTAGTGCAG | 8440 fluorescence intensity (a.u.) |
| GTCTCAAAAACTCATTCTCCACACGTAATGGATACTTTTGCGGAGTCACCTAGTGCAG | 8800 fluorescence intensity (a.u.) |
| TGTCAACCCGCGCCTCCGATTTCTCCAGCTTTTCTTTCCCCGGAGTCACCTAGTGCAG | 12800 fluorescence intensity (a.u.) |
| CTGTGTTTTCTATTTTTCTCTGTTTTACATCTATCTTCTTCGGAGTCACCTAGTGCAG | 19100 fluorescence intensity (a.u.) |
| GGTTTTTTTTGGATTTATTGCTTTGTCACGTCTGGATCGTCGGAGTCACCTAGTGCAG | 20500 fluorescence intensity (a.u.) |
| TCTGTATTAGCGTTCGGTTGTTTTATTTGACTTTCCAAATCGGAGTCACCTAGTGCAG | 8360 fluorescence intensity (a.u.) |
| GGGTTTTTTATATACTGGTAAATATTCGCTACCGTATTCGCGGAGTCACCTAGTGCAG | 9130 fluorescence intensity (a.u.) |
| TTTTTCAATTTTTGGTTAAAATTTTTGGGGCTTTTCTTCGCGGAGTCACCTAGTGCAG | 8990 fluorescence intensity (a.u.) |
| ATAGATGACGCCGTTAACTTTTTCTCACATGTTTAACCATCGGAGTCACCTAGTGCAG | 10200 fluorescence intensity (a.u.) |
| GGGTTTTTGGTTTTGGTTTTGATTTTGATTTTGATTTTGACGGAGTCACCTAGTGCAG | 16400 fluorescence intensity (a.u.) |
| TTCTTCTTCTGCCATTCCATCCATCCACCGCCGCCTCCGCCGGAGTCACCTAGTGCAG | 8380 fluorescence intensity (a.u.) |
| AACCCTCATCTACTTCTGGCCCTCTAAGAGTTCTCCACTACGGAGTCACCTAGTGCAG | 8400 fluorescence intensity (a.u.) |
| CAAAGGTTCTAATGTTTGACCTCATTCTTATCTAAAACGACGGAGTCACCTAGTGCAG | 9440 fluorescence intensity (a.u.) |
| GCTGTAGAAATTTCTCCTTCTTTGTTAAATGTATGTCTTTCGGAGTCACCTAGTGCAG | 9540 fluorescence intensity (a.u.) |
| CGCCTCTTTTCGTTTCGTTTCGCCGCCCGCTTCCGCCGCGCGGAGTCACCTAGTGCAG | 23300 fluorescence intensity (a.u.) |
| AACCACTCGCTTCCAAACAATCCAAACCTTCCATGCCATTCGGAGTCACCTAGTGCAG | 64700 fluorescence intensity (a.u.) |
| TACCGATGGGGCTCTTATACTCCAACTCTTGCCCTGTTTACGGAGTCACCTAGTGCAG | 9020 fluorescence intensity (a.u.) |
| GTGTATGATGCCGTTGACTTTTTATCCAACGTTTGACCATCGGAGTCACCTAGTGCAG | 38800 fluorescence intensity (a.u.) |
| TCTAGATTTATCCCCATTTTTGGCTGGGCCTTCTATTTAACGGAGTCACCTAGTGCAG | 8720 fluorescence intensity (a.u.) |
| GTTGTTTGGTTGCGTGAGGAGAGGAGGAGGAGGAGGAGGACGGAGTCACCTAGTGCAG | 8200 fluorescence intensity (a.u.) |
| CATTCTCTTCTCAACCAATAACAACTCTTCCACCATTCACCGGAGTCACCTAGTGCAG | 9540 fluorescence intensity (a.u.) |
| GTTGTTTGTTTGAGACTCTGTTCCTTTTGGCTTGGTTTTCCGGAGTCACCTAGTGCAG | 12700 fluorescence intensity (a.u.) |
| CTCTCTCCTACTGTAGGCCACCACCACCGCGACCGCACGACGGAGTCACCTAGTGCAG | 9340 fluorescence intensity (a.u.) |
| CGCCGTTGACTTTTTTAAATATGTTTGACCGTTCGTCTTACGGAGTCACCTAGTGCAG | 39400 fluorescence intensity (a.u.) |
| CGCTGTATTTTGTTGGGATCACCTGTACATTTCTTCACAACGGAGTCACCTAGTGCAG | 10900 fluorescence intensity (a.u.) |
| AAGTGTTTTCGTTTTTTTTTCATTCGCTATTATTTTCTTTCGGAGTCACCTAGTGCAG | 9660 fluorescence intensity (a.u.) |
| CACGAAGCCAGTCTAACCGCCATGTGTGGGCTTGTTTGACCGGAGTCACCTAGTGCAG | 8700 fluorescence intensity (a.u.) |

| Sequence | binding signal |
| --- | --- |
| GTTAGCTTCTACATTTCTCGTTTCTGCTGAAAATAGTGGACGGAGTCACCTAGTGCAG | 9540 fluorescence intensity (a.u.) |
| CCACGTAGGCGCCACGTCAGCCAAAACCGCTCTTAAAACCCGGAGTCACCTAGTGCAG | 8110 fluorescence intensity (a.u.) |
| GGCTGCCTCCTCTCCTCATCCCTGCACCTACACTCCAATACGGAGTCACCTAGTGCAG | 8530 fluorescence intensity (a.u.) |
| CCATTGTTTTCTTCTTGTCCTTTTAGAGATGTTGGGTACACGGAGTCACCTAGTGCAG | 8240 fluorescence intensity (a.u.) |
| ATTTTAATATTTGACGCCGTTGACTTTTTGTATGTTTGACCGGAGTCACCTAGTGCAG | 42500 fluorescence intensity (a.u.) |
| CATTCCGGTTGGTGTTTTTCGCTTGATTTGTACTACTATTCGGAGTCACCTAGTGCAG | 18500 fluorescence intensity (a.u.) |
| CTCTCTCACTCTTCTCCCTCTTCTCACCACCAGACGCCATCGGAGTCACCTAGTGCAG | 8850 fluorescence intensity (a.u.) |
| CTAAAAGTCAATCCACGCCACCATCGATCTCTCTATCCAACGGAGTCACCTAGTGCAG | 9440 fluorescence intensity (a.u.) |
| GTACGCAACTTGTCCGCAGCCGCGACCCCGACCCGACCCGCGGAGTCACCTAGTGCAG | 8200 fluorescence intensity (a.u.) |
| TTTTGAAATCCGCGCCTACTTTTTTCTTGTCTCTTCTGTGCGGAGTCACCTAGTGCAG | 8400 fluorescence intensity (a.u.) |
| TCCGTATTTTAATGTATGACGCCGTTGACTTTTTATCCAACGGAGTCACCTAGTGCAG | 21400 fluorescence intensity (a.u.) |
| CATTGTTCCTCACAGGATCAGGGGTGGAGAGTGAAGAGAGCGGAGTCACCTAGTGCAG | 8070 fluorescence intensity (a.u.) |
| TCTCCTCACCGGCCCCTCTTCCCCTTCGATTCTGGCGGCTCGGAGTCACCTAGTGCAG | 8880 fluorescence intensity (a.u.) |
| GCTGCCCGCTCTAATCTGTTTTGTCTCCATCTGCTATGATCGGAGTCACCTAGTGCAG | 8950 fluorescence intensity (a.u.) |
| GAGGACTGGGCGAAGGGGTGGAAGAAAATGTGGTTGTCGACGGAGTCACCTAGTGCAG | 8580 fluorescence intensity (a.u.) |
| TGTGGTGCGTCTCCTCGTGCAGTTTTTGCCCTTGATTTGACGGAGTCACCTAGTGCAG | 11800 fluorescence intensity (a.u.) |
| CCCAAAGTATTGATCGTTTTTGTTTATCATTTTGCTGGATCGGAGTCACCTAGTGCAG | 10300 fluorescence intensity (a.u.) |
| AAGACGAACGGTCAAATATGTGCTAAAAAGTCAACGGTGTCGGAGTCACCTAGTGCAG | 9990 fluorescence intensity (a.u.) |
| GCATTAGAACGAGCGCACCCACTTTCAGTTCTCAAATTATCGGAGTCACCTAGTGCAG | 8670 fluorescence intensity (a.u.) |
| AAACCATTTTTTTTATCTATTATCCTTTGACTGTTTAATTCGGAGTCACCTAGTGCAG | 10500 fluorescence intensity (a.u.) |
| GCTACCATCGTCACCGCCTCAACCAAGCTACCCGTGTCTCCGGAGTCACCTAGTGCAG | 10400 fluorescence intensity (a.u.) |
| GTGGGGCTCGGGTTCCGGCCGGTGTAGGGGAGGGGAGATGCGGAGTCACCTAGTGCAG | 15700 fluorescence intensity (a.u.) |
| TTTTGGGGATAGATTTGCGCTTTTGGTGGGTGGGTTTGGGCGGAGTCACCTAGTGCAG | 14200 fluorescence intensity (a.u.) |
| CGGCTAAACTCCCACGTGAACCAGACGCTGCACCAAAAACCGGAGTCACCTAGTGCAG | 8430 fluorescence intensity (a.u.) |
| GTTCCTGATATGTTTTTTTGTTGGTTGCAGGATGGCAAGACGGAGTCACCTAGTGCAG | 8880 fluorescence intensity (a.u.) |
| AACCTCCAACCTTTTAATTTCTCACGCGACCATGCACGACCGGAGTCACCTAGTGCAG | 8820 fluorescence intensity (a.u.) |
| ATTTTTTCCTCTAATTAAGTCATATCACATCAATTGTTTTCGGAGTCACCTAGTGCAG | 10200 fluorescence intensity (a.u.) |
